The text below walks through data of the supplement of paper PMC11577813, “Eurasian spruce bark beetle detects lanierone using a highly expressed specialist odorant receptor, present in several functional sensillum types” (BMC Biology, 2024).

± gives the standard deviation of the averaged measurements.

The test system of this assay is (4S)-cis-verbenol A-neuron OSN class. Nature of the assay: net action potential response of A-neuron (blank-subtracted) (spikes/s (Hz)); higher = stronger excitation. To be noted: 10 µg on filter paper; neuron: A neuron (large spike amplitude). The procedure:
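Single sensillum recordings from antennal olfactory sensilla of live adult Ips typographus. Each compound was 10 µg in paraffin oil on filter paper, delivered as a 0.5 s puff. Net response = spikes in the first 0.5 s of response minus the 0.5 s pre-stimulus count, doubled to give Hz, with blank response subtracted. Values are for the large-spike A-neuron class of each of seven sensillum types that co-house the lanierone B-neuron; N = 1-4 sensilla, averaged.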
Turning to `CC1=CC(C)(C)C=C(O)C1=O` [Lanierone], the “net action potential response” value is 1.33 ± 5.8.

Turning to `COc1ccc(C)cc1` [4-Methyl anisole], the “net action potential response” value stood at 4.67 ± 4.6.

In the case of `C[C@H]1C(=O)C[C@H]2C[C@@H]1C2(C)C` [(-)-Pinocamphone], the “net action potential response” value stood at 2.67 ± 6.4.

As for `OCCc1ccccc1` [2-Phenylethanol], the “net action potential response” value is -2 ± 6.9.

With `C=CC(O)CCCCC` (racemic) [(±)-1-Octen-3-ol], the “net action potential response” value came out at 2.67 ± 3.1.

As for `CC(=O)OCc1ccccc1` [Benzyl acetate], the “net action potential response” value turned out to be 1.33 ± 8.1.

As to `CCC/C=C\CO`, the “net action potential response” value came to 1.33 ± 4.2.

As to `Cc1ccc(C(C)C)cc1` [p-Cymene], the “net action potential response” value was -2 ± 4.

Regarding `COc1ccccc1` [Anisole], the “net action potential response” value was 1.33 ± 7.6.

`C=Cc1ccccc1` [Styrene]: the “net action potential response” value stood at 1.33 ± 9.

As to `C=Cc1ccc(OC)cc1` [4-Vinyl anisole], the “net action potential response” value is 0.667 ± 5.

As for `CC(=O)OCCC(C)C` [3-Methylbutyl acetate], the “net action potential response” value was -4 ± 4.

For `CCCCCC(O)CC` (racemic) [(±)-3-Octanol], the “net action potential response” value is -6.67 ± 1.1.

Consider `CC1=CCC2C(C1)C2(C)C` (single isomer, unassigned; (+)) [(+)-3-Carene], for which the “net action potential response” value is 3.33 ± 7.

Turning to `CC1=C[C@@H](O)[C@H]2C[C@@H]1C2(C)C` [(-)-trans-Verbenol], the “net action potential response” value is 52.7 ± 13.

For the compound `C[C@]12CCC[C@](C)(OC1)O2` (racemic) [(±)-Frontalin], the “net action potential response” value is -2 ± 4.

With `CC(=O)OCCc1ccccc1` [2-Phenethyl acetate], the “net action potential response” value is -2 ± 4.

As to `CCC/C=C/C=O` [(E)-hex-2-enal], the “net action potential response” value amounted to 4 ± 10.

For `CC[C@H]1O[C@]2(C)CCC[C@H]1O2` (racemic) [(±)-exo-Brevicomin], the “net action potential response” value was -3.33 ± 4.2.

For `C=C1CCC2CC1C2(C)C` (stereo not drawn) [(-)-β-Pinene], the “net action potential response” value is -3 ± 4.2.

Consider `CC(C)[C@@]12CC[C@@](C)(O)[C@@H]1C2` [(+)-trans-4-Thujanol], for which the “net action potential response” value is -0.667 ± 3.1.

For `CCc1ccc(O)c(OC)c1` [4-Ethylguaiacol], the “net action potential response” value is 2 ± 6.

Regarding `C=C1[C@@H]2CC[C@@H](C2)C1(C)C` (racemic) [(±)-Camphene], the “net action potential response” value was 4 ± 3.5.

For `CC1=CC(=O)[C@@H]2C[C@H]1C2(C)C` [(-)-Verbenone], the “net action potential response” value amounted to 24.7 ± 25.

Regarding `C=CCc1ccc(OC)c(OC)c1` [Eugenol methyl ether], the “net action potential response” value is -0.667 ± 8.1.

Consider `CC1=CCC2CC1C2(C)C` (stereo not drawn) [(+)-α-Pinene], for which the “net action potential response” value was -2 ± 7.2.

Regarding `COc1ccc(C)cc1OC` [3,4-Dimethoxytoluene], the “net action potential response” value is -2.67 ± 2.3.

With `CC12CCC(CC1)C(C)(C)O2` [1,8-Cineole], the “net action potential response” value was 1.33 ± 4.2.

Turning to `CC1=CCC2CC1C2(C)C` (stereo not drawn) [(-)-α-Pinene], the “net action potential response” value was -2.67 ± 3.1.

With `CCCCCCO` [1-Hexanol], the “net action potential response” value was -1.33 ± 4.6.

As to `CC/C=C\CCO`, the “net action potential response” value is -0.667 ± 3.1.

In the case of `CC(C)=CCC/C(C)=C/C=O` [Citral (E/Z mix)], the “net action potential response” value was 0 ± 3.5.

For the compound `CC(=O)c1ccccc1` [Acetophenone], the “net action potential response” value was 0.667 ± 1.1.

As for `CC(=O)OC/C=C(\C)CCC=C(C)C` [Geranyl acetate], the “net action potential response” value is -2.67 ± 4.2.

Turning to `CCC1CCC2(CCCO2)O1` (racemic) [(±)-Chalcogran], the “net action potential response” value amounted to 1.33 ± 5.

Take `CC1(C)C2CC=C(CO)C1C2` (racemic) [(±)-Myrtenol]: the “net action potential response” value was found to be 4.67 ± 1.1.

On to `CCC/C=C/CO`, for which the “net action potential response” value was 2 ± 4.

In the case of `C[C@@H]1C(=O)C[C@H]2C[C@@H]1C2(C)C` [(+)-Isopinocamphone], the “net action potential response” value was -0.667 ± 4.6.

Regarding `CC1=CCC(=C(C)C)CC1` [Terpinolene], the “net action potential response” value came out at 0 ± 3.5.

As to `C=C1CCC2(C(C)C)CC12` (racemic) [(±)-Sabinene], the “net action potential response” value was -4 ± 7.2.
